Assay in all cases: DAPPL (digital affinity profiling via proximity ligation, sequencing); 10 mM Tris-HCl pH 7.5, 50 mM NaCl, 1 mM DTT, 4% glycerol, room temperature, 30 min; GST-TFs on glutathione beads, 16-mer random dsDNA library, 0.1% formaldehyde crosslink after washing; high values mean tight binding
What all share (conditions): protein: recombinant; tags: N-terminal GST; dsDNA, one strand shown

Assay [1] has as its target T1, ELK1 (Homo sapiens, UniProt P19419 1-428).
T1 sequence: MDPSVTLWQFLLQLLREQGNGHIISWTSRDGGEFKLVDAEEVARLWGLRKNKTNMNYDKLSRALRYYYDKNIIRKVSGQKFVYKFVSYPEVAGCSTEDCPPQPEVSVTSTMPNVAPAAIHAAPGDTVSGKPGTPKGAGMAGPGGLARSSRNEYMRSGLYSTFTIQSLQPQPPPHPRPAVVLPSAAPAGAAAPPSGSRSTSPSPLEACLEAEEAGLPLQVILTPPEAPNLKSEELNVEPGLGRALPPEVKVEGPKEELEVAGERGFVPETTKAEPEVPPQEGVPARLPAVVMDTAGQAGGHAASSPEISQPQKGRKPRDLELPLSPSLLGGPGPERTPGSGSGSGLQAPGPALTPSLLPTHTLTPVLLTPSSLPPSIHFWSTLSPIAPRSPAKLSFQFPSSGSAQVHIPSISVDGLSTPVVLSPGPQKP
A digest of the protocol:
(§1)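 GST fusions of human transcription factors were expressed in yeast and captured with glutathione beads. Once given DNA barcodes and pooled alongside a tag-only sample, they were incubated for 30 min at room temperature with 200 nmole of a random double-stranded 16-mer DNA library in Tris/NaCl/DTT/glycerol buffer, then washed, crosslinked (0.1% formaldehyde), proximity-ligated, PCR-amplified and sequenced on an Illumina NextSeq500. The binding signal of each hexamer is its read frequency for a factor divided by its frequency for the tag-only sample.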

Assay [2] addresses T2, GABPA (Homo sapiens, UniProt Q06546 1-454).
T2 sequence: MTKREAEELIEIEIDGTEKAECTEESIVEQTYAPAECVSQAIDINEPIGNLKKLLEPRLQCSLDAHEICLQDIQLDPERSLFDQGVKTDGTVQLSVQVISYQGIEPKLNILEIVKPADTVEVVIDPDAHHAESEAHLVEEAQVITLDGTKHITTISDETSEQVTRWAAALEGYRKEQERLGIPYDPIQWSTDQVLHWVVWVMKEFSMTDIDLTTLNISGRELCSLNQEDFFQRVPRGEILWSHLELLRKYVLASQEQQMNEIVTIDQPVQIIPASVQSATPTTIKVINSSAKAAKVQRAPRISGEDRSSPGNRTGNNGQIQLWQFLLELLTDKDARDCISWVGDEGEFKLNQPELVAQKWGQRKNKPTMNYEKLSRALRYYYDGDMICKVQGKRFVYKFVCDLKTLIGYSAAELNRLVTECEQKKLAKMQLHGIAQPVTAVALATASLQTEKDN
Put shortly:
as §1

Assay [3] concerns the target T3, ERG (Homo sapiens, UniProt P11308 1-479).
T3 sequence: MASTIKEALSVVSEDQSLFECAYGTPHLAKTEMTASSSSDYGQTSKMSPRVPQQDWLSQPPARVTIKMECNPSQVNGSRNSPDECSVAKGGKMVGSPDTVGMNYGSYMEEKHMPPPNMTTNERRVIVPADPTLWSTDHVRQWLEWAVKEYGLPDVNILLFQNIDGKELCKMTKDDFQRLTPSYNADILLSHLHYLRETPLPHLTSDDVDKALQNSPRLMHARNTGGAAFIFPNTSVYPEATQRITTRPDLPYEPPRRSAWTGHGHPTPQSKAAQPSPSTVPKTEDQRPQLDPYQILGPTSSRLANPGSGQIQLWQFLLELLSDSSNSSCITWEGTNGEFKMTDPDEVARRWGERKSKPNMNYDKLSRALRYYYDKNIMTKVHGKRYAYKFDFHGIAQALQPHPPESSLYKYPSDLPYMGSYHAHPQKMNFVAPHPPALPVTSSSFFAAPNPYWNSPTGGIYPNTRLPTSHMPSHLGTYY
A digest of the protocol:
as §1

Assay [4] has as its target ELF1 (Homo sapiens, UniProt P32519 1-619). Put shortly:
as §1

The target of assay [5] is T4, EHF (Homo sapiens, UniProt Q9NZC4 1-300).
T4 sequence: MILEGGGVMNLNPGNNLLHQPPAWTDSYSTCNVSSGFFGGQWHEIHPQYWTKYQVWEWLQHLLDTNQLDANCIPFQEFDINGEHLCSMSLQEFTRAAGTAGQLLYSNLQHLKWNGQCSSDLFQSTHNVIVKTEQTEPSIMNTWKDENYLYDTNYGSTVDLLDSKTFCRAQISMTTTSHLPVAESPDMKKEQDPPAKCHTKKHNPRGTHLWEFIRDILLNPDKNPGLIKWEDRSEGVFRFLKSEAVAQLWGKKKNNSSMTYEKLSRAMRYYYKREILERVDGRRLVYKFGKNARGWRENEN
A digest of the protocol:
as §1

Assay [6] deals with SPI1 (Homo sapiens, UniProt P17947 1-270). Put shortly: as §1
The target of assay [7] is SPIB (Homo sapiens, UniProt Q01892 1-262). A digest of the protocol: as §1
Chain of SPIB (Q01892 whole entry): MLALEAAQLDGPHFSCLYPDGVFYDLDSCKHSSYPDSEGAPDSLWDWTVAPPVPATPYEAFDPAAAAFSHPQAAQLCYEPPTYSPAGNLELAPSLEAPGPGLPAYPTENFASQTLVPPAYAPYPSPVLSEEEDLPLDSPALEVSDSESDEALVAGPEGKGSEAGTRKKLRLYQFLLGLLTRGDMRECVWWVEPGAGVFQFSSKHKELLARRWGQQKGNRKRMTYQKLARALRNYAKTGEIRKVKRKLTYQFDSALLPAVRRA
The target in assay [8] is T5, FEV (Homo sapiens, UniProt Q99581 1-238).
T5 sequence: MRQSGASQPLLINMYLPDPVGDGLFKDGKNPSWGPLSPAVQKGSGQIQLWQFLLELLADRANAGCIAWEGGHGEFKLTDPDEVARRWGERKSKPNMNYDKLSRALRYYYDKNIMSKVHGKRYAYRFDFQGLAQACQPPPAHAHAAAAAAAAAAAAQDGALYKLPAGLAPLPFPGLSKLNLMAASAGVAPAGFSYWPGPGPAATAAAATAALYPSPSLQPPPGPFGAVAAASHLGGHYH
A digest of the protocol:
as §1

In assay [9] the target is ETV5 (Homo sapiens, UniProt P41161 1-510). A digest of the protocol:
as §1

Assay [10] concerns the target ELF4 (Homo sapiens, UniProt Q99607 1-663). A digest of the protocol:
as §1

Assay [11] addresses T6, ELK4 (Homo sapiens, UniProt P28324-2 1-405).
T6 sequence: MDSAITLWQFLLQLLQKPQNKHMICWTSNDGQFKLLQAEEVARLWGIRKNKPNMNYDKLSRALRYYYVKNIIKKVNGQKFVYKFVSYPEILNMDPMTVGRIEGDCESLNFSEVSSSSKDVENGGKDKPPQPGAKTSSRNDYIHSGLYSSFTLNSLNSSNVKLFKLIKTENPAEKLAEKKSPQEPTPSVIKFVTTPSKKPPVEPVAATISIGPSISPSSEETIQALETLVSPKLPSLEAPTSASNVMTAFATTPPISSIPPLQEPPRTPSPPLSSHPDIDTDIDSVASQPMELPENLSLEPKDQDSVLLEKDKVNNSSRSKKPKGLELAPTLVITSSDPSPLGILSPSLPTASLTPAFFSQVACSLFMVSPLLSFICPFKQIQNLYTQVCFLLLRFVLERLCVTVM
Put shortly: as §1

For assay [12], the target named is T7, ETV2 (Homo sapiens, UniProt O00321 1-342).
T7 sequence: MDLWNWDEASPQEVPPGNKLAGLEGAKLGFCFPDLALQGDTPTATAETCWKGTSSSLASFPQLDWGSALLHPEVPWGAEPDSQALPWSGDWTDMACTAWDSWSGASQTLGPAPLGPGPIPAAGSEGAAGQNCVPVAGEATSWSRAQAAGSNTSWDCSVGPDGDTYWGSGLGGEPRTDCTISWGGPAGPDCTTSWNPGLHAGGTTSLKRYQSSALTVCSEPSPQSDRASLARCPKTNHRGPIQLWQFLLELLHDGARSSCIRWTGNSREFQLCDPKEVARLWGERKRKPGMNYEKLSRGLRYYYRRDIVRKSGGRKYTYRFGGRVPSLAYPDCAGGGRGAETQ
A digest of the protocol: as §1

The target in assay [13] is ETV1 (Homo sapiens, UniProt P50549 1-477). Put shortly:
as §1

The target in assay [14] is T8, ERF (Homo sapiens, UniProt P50548 1-548).
T8 sequence: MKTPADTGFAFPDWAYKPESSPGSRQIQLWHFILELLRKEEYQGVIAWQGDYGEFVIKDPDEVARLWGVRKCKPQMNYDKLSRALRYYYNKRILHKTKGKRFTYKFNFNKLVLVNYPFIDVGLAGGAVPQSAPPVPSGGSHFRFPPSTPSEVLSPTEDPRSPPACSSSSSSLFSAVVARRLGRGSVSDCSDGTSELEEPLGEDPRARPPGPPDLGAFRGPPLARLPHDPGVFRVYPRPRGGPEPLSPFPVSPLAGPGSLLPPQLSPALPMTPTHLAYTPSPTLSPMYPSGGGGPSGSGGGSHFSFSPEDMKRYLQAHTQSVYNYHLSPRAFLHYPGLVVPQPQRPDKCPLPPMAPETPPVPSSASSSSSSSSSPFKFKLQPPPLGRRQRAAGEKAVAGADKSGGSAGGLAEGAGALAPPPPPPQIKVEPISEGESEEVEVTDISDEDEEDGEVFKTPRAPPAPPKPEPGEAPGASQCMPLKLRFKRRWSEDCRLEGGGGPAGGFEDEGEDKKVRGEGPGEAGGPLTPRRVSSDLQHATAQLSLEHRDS
Put shortly: as §1

For assay [15], the target named is T9, ETS2 (Homo sapiens, UniProt P15036 1-469).
T9 sequence: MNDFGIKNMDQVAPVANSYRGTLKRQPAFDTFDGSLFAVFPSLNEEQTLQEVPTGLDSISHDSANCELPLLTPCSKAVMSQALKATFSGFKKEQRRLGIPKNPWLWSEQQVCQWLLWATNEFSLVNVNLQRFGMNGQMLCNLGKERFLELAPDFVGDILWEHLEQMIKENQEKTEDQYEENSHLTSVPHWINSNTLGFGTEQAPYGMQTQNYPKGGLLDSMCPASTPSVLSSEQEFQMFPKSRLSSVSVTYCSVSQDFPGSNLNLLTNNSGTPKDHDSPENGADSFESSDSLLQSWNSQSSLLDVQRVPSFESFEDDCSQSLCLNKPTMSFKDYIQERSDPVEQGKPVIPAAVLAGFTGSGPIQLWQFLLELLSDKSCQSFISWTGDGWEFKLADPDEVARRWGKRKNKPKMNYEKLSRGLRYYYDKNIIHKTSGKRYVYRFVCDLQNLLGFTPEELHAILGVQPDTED
Put shortly:
as §1

Assay [16] deals with T10, ETV7 (Homo sapiens, UniProt Q9Y603 1-341).
T10 sequence: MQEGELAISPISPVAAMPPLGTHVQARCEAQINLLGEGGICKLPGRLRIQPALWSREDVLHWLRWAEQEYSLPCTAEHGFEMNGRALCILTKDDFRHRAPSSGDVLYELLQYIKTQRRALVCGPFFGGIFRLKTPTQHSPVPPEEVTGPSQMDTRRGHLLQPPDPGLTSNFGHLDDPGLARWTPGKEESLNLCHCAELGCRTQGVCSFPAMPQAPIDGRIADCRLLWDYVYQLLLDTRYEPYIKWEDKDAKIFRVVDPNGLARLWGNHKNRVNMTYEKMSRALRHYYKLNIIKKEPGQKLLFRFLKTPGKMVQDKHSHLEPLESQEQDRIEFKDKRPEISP
Put shortly:
as §1

Assay [17] concerns the target ETV6 (Homo sapiens, UniProt P41212 1-452). Put shortly:
as §1

Chain of ETV6 (P41212 whole entry): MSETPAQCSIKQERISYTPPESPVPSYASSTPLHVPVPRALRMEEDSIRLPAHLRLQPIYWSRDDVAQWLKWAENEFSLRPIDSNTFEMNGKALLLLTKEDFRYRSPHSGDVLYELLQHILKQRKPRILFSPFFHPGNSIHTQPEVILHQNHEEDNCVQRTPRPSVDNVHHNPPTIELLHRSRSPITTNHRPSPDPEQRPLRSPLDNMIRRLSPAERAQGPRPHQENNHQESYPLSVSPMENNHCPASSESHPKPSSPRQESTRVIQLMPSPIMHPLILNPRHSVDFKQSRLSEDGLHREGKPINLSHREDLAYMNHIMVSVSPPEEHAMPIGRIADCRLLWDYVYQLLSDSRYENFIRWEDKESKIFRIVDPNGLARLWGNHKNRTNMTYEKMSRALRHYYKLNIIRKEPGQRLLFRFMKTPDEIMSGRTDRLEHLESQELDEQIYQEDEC
Chain of ELF4 (Q99607 whole entry): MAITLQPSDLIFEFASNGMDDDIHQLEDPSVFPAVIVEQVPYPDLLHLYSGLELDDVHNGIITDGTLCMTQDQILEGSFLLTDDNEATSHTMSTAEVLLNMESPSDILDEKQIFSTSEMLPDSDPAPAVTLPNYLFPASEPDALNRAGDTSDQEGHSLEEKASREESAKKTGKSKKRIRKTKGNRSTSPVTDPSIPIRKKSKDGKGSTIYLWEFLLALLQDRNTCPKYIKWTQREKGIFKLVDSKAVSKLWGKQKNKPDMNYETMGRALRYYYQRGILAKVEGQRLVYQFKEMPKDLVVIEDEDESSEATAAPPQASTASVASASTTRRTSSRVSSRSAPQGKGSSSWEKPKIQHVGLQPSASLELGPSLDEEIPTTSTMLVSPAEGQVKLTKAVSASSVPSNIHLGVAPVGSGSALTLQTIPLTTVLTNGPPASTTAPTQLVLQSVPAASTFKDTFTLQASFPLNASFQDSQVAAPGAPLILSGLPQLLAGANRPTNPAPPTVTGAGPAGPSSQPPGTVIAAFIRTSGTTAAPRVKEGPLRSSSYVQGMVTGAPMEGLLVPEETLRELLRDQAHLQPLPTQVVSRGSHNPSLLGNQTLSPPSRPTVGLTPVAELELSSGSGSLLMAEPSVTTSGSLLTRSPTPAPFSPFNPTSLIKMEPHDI
Chain of ELF1 (P32519 whole entry): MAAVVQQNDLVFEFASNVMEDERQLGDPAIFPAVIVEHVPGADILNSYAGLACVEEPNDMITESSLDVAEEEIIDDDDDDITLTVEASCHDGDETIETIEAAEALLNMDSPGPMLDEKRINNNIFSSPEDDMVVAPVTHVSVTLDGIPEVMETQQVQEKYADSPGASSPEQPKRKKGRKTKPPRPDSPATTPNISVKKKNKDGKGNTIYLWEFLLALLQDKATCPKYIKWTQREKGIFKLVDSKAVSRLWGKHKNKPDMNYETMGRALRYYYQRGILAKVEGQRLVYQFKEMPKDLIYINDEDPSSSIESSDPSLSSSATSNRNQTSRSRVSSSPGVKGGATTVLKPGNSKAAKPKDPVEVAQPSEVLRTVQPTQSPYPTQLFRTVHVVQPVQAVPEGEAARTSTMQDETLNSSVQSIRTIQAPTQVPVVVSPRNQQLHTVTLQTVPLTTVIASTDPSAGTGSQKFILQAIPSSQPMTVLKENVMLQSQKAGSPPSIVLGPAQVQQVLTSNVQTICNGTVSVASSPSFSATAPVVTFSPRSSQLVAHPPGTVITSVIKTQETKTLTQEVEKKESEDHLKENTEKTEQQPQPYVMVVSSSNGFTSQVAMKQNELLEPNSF
Chain of ETV1 (P50549 whole entry): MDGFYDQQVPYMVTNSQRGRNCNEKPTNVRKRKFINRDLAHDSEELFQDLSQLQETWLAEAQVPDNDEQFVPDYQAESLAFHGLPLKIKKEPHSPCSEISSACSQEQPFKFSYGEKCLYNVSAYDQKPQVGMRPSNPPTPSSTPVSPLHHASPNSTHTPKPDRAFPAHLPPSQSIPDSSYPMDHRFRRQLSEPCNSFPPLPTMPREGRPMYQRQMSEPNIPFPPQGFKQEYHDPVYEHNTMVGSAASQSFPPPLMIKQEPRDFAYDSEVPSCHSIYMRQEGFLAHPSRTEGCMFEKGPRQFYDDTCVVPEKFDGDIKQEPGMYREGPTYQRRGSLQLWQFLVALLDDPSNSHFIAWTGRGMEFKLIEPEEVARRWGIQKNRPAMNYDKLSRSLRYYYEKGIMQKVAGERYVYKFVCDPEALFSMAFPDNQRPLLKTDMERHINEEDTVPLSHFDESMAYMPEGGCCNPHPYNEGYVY
Chain of ETV5 (P41161 whole entry): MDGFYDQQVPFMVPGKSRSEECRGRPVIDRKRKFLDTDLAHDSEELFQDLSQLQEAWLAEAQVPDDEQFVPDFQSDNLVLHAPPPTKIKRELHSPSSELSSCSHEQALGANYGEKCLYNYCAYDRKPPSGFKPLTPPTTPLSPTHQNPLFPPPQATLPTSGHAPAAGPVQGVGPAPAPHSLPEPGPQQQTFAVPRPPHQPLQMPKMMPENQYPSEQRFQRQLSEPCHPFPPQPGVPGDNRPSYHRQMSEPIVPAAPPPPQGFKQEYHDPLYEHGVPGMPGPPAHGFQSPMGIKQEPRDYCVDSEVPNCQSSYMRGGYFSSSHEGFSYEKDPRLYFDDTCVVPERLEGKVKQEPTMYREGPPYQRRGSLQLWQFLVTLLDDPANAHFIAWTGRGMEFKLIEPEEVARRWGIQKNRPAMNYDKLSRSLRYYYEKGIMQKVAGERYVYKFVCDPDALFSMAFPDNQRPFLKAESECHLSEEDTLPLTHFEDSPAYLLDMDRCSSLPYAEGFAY

In the case of CATACA, the binding signal in [1] was 1.04 fold enrichment (6-mer frequency, TF over GST control); in assay [2], 1.08 fold enrichment (6-mer frequency, TF over GST control); in assay [3] it was 1.07 fold enrichment (6-mer frequency, TF over GST control); in assay [4], 1.06 fold enrichment (6-mer frequency, TF over GST control); in assay [5], 1.03 fold enrichment (6-mer frequency, TF over GST control); in [6], 1.05 fold enrichment (6-mer frequency, TF over GST control). The binding signal was 1.08 fold enrichment (6-mer frequency, TF over GST control) in assay [7]; 1.07 fold enrichment (6-mer frequency, TF over GST control) in assay [8]; 1.05 fold enrichment (6-mer frequency, TF over GST control) in assay [9]; 1.15 fold enrichment (6-mer frequency, TF over GST control) in assay [10]; 1.06 fold enrichment (6-mer frequency, TF over GST control) in assay [11]; 1.1 fold enrichment (6-mer frequency, TF over GST control) in [12]. The binding signal in assay [13] was 1.02 fold enrichment (6-mer frequency, TF over GST control); in assay [14], 1.15 fold enrichment (6-mer frequency, TF over GST control); in [15], 1.06 fold enrichment (6-mer frequency, TF over GST control); in assay [16] it was 1.1 fold enrichment (6-mer frequency, TF over GST control); in [17], 1.01 fold enrichment (6-mer frequency, TF over GST control).
